Pf growth 48h: inhibits P. falciparum growth in the first generation, 48 h | P. falciparum luciferase growth in erythrocytes, 48 h | AID 504832 | Potency, µM (titrated, usually from 28.7 µM), hits mostly inhibitors | hit rate 5.9% among 310,000
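Luciferase-expressing parasites in RBCs, 2% Hct / 0.1% parasitemia final; RPMI 1640 + 0.5% Albumax; 37 C, 5% CO2, one generation; luminescence read-out, lower signal = inhibition.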
NS1 inh: blocks influenza NS1 protein function; hit rate 0.4% among 270,000; AID 2326; Potency, µM (series often up to 46.1 µM); calls by dose curve; further: actives are rising curves; nearly all actives have a fitted effect of over 50% in size
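Compounds were scored for reversing the slow growth caused by influenza A NS1 in S. cerevisiae, measured by optical density at 600 nm. Assay medium contained 2% galactose at pH 6.0; NS1-free yeast of the same strain were the positive control.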
Pf growth 96h: P. falciparum growth inhibition at 96 hour, primary screen for plastid delayed-death inhibitors; AID 504834; hit rate 6.9% among 320,000; P. falciparum luciferase reporter growth, 96 h; Potency, µM (top dose mostly 28.7 µM), usual class: inhibitors
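Readout is luminescence from an integrated firefly luciferase in P. falciparum. Red cells, 2% hematocrit and 0.05% parasitemia final, were cultured with compound through two parasite generations (96 hours) at 37 C, 5% CO2.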
Sm TGR inh: inhibitors of Schistosoma mansoni thioredoxin glutathione reductase; purified TGR, DTNB reduction, TNB absorbance 405 nm; Potency, µM (top dose mostly 114 µM), actives largely listed as inhibitors; hit rate 3% among 360,000; AID 485364; further: nearly all actives have a fitted effect of over 60% in size
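First, TGR (20 nM dispensed) and NADPH were mixed with compound. Second, a 15 min room-temperature incubation followed. Third, further NADPH and then DTNB were added to start the reaction. Finally, TNB absorbance was monitored kinetically.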
Shiga toxin inh: blocks Shiga toxin action in Vero cells | AID 2315 | Vero cells, Shiga toxin protein synthesis inhibition reporter | hit rate 9.2% among 290,000 | inhibition, % at 38.7 µM; in the data active means inhibition mostly above about 28%, no sharp cut-off; inactive means mostly below about 43%
CHX counter: counter-screen for Shiga toxin inhibitors: cycloheximide protein synthesis inhibition; cell reporter, cycloheximide protein synthesis inhibition counterscreen; max response, %; hit rate 12% among 300,000; AID 2314; in the data active means max response mostly above about 13%, no sharp cut-off; inactive means mostly below about 14%; further: read at 38.3 µM for the half of the compounds with a filed dose
Hits are given with their value; – = inactive; ? = inconclusive; · = no result given; ! = a repeat was not active; [ ] = dose if it differs, or a comment. The list is not random: actives were taken first. Their share in the collection is about 21%. Unless noted, the call rests on the fitted dose curve; in most records, active means well fitted curve in the direction sought with a large enough effect; inconclusive means small, poorly fitted or top-dose-only effect, or another doubt; inactive means no such curve, though single readings can be large; an effect the other way counts as inactive or inconclusive.

SMILES	Pf growth 48h	NS1 inh	Pf growth 96h	Sm TGR inh	Shiga toxin inh	CHX counter
CCC1CCCCN1C(=O)COc1ccccc1NC(C)=O (stereo unspecified)	–	·	–	50.1µM	–	–
COc1cc(/C=C(/C#N)c2ccccc2)ccc1Oc1ccc([N+](=O)[O-])cn1	4.65µM	–	0.928µM	–	–	–
Cc1cc(N2CCOCC2)nc2ccccc12	–	–	?	–	48.9	14.8
NC(=O)C(=O)NN=C1CCC(c2ccccc2)CC1 (stereo unspecified)	–	–	–	–	–	–
COc1ccc(NCc2cc3ccc(OC)cc3n(CC(=O)Nc3ccc(C)c(C)c3)c2=O)cc1	·	·	·	–	·	·
COc1ccc(OC)c(-n2nnnc2SCC(=O)Nc2ccc3c(c2)OCCO3)c1	–	–	10.4µM	–	–	–
Cc1cc(=O)oc2c3c(cc(OCC(=O)NCC(=O)O)c12)OC(C)(C)CC3	–	–	–	–	–	–
COc1ccc(C(=O)Nc2ccccc2C(N)=O)cc1	–	–	·	–	94	27
Cc1cc(C(=O)CSc2nnnn2C)c(C)n1-c1cccc(F)c1	–	–	?	–	121.6	40.1
CCn1cc([N+](=O)[O-])c(C(=O)N2N=C(c3cccc4ccccc34)CC2c2ccccc2O)n1 (stereo unspecified)	9.3µM	–	13µM	–	–	–
O=C(/C=C/c1ccccc1)N1CCN(c2ccc([N+](=O)[O-])c(N3CCOCC3)c2)CC1	?	–	10µM	–	–	–
S=C(NCc1ccccn1)Nc1cccc(Cl)c1	–	·	–	–	–	13
Cc1cccc(N(C(=O)CNC(=O)c2ccco2)C(C(=O)NC2CCCC2)c2cccnc2)c1C (stereo unspecified)	–	–	–	–	–	–
CC(=O)NCC(=O)N(c1c(C)n(C)n(-c2ccccc2)c1=O)C1(C(=O)NC2CCCC2)CCCCC1	–	–	?	–	–	–
COC(=O)c1ccc(NC(=O)C(=O)N2CCN(C(=S)Nc3ccc(C)cc3)CC2)cc1	–	–	0.37µM	–	–	–
COc1ccc(C2c3[nH]c4ccccc4c3CCN2C(=O)c2ccc(=O)n(C)n2)c(F)c1 (stereo unspecified)	?	–	–	–	–	26.2
COc1ccc(C(=O)c2ccccc2Cl)cc1	·	–	·	–	–	–
Cc1cnc(C(=O)NCC(=O)Nc2ccccc2Br)cn1	–	·	–	–	·	·
O=C(C1CCCN(c2ncnc3c2nc2n3CCCCC2)C1)N1CCN(c2ccc(Cl)cc2)CC1 (stereo unspecified)	12µM	–	–	–	–	–
CCn1nc(C)cc1C(=O)Sc1ccc(C)cc1	–	–	–	18µM	–	–
Cc1ccc(NC(=S)Nc2cccc3ccccc23)cc1	?	–	–	–	78	90
CC(=O)c1sc(NC(=O)c2cnc(Cl)c(Cl)c2)nc1C	–	–	–	–	84	14
CCOC(=O)CC(=O)c1[nH]c(C)c(C(=O)OCC)c1C	–	·	–[5.75 µM]	–	–	26
O=C(NCCCn1ccnc1)c1cc(-c2ccc(Br)cc2)on1	–	·	–	–	–	29
COC(=O)C1(Cc2cc(-c3ccccc3)no2)CCN(C(=O)OC(C)(C)C)CC1	–	–	–	–	40	27
SMILES	Pf growth 48h	NS1 inh	Pf growth 96h	Sm TGR inh	Shiga toxin inh	CHX counter
COc1ccc(C)cc1NC(=O)c1ccc2c(c1)CCN2S(=O)(=O)c1ccc(Cl)cc1	·	·	·	–	·	·
O=C(NCC1CCCO1)c1ccc(CS(=O)(=O)c2ccc(Cl)cc2)o1 (stereo unspecified)	–	–	·	–	–	–
CC1CCc2c(sc(NC(=O)c3ccco3)c2C(=O)O)C1 (stereo unspecified)	–	–	–	–	126	40
COc1cc(NC(=O)c2noc3c2CC(C)CC3)c(OC)cc1Cl (stereo unspecified)	·	·	·	–	·	·
COc1ccc([N+](=O)[O-])cc1-n1cnnn1	–	–	1.5µM	–	–	–
O=[N+]([O-])c1ccccc1Oc1ccc(C(F)(F)F)cn1	–	·	–	–	–	–
CCCNC(=O)Nc1ccc(NC(C)=O)cc1	–	–	–	–	–	–
